# In all, about 68,000 sequences were measured (“fluorescence intensity (a.u.)”: median about 9,100, highest 2% from about 16,000 on). This is one part of a sample in which the highest values are shown more often than they occur.
# Target: OsWRKY34 (Oryza sativa, UniProt Q0JBA9 1-250)
# Test: protein-binding microarray (RPBM); PBS, 2% BSA, 51.3 ng/ul salmon testes DNA, 50 uM zinc acetate, 200 nM TF, 25 C, 1 h; high values mean tight binding
# Conditions: protein: recombinant; tags: N-terminal polyhistidine and DsRed monomer fusion (pET32a); label: CyDye5-dUTP incorporated in the synthesized complementary strand; 3' TTTTT single-stranded linker to array surface; dsDNA, one strand shown
# Outline: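 Transcription factors were made in E. coli BL21-CodonPlus as N-terminal fusions to a polyhistidine tag and DsRed, then purified on Ni–NTA. After primer extension with Cy5-dUTP and blocking with 2% BSA, a custom Agilent array was exposed for 1 h at 25 °C to 200 nM protein in PBS, 2% BSA, salmon testes DNA and 50 µM zinc acetate. Washed arrays were scanned on an Axon 4000B, and the binding signal is per-feature fluorescence intensity in arbitrary units.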
# Chain of OsWRKY34 (Q0JBA9 entry or part of it): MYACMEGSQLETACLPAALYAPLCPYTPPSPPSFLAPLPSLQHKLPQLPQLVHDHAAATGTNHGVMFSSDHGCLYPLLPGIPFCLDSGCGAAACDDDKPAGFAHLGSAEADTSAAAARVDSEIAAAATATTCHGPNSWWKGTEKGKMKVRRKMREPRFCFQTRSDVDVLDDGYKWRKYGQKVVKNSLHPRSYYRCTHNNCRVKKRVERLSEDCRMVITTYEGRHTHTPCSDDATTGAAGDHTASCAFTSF
row,Sequence,binding signal
1,ATCCGCAGACCAAGTCAACACTGCTACGTGAACACCACATCGGAGTCACCTAGTGCAG,9850 fluorescence intensity (a.u.)
2,GCGGGTGGGTCTAGAGATTTTTTTTATTTGTTAATTGGATCGGAGTCACCTAGTGCAG,10400 fluorescence intensity (a.u.)
3,CTCTGCTCAGTGCTGCTCACTGCCTCACTCACACTGTCACCGGAGTCACCTAGTGCAG,11000 fluorescence intensity (a.u.)
4,GCCTTTTCTTGACTCGGTGGTGGGAGGGGAATTTTCGTGACGGAGTCACCTAGTGCAG,27000 fluorescence intensity (a.u.)
5,CAACCCCACCGCCGCCGCCGCAAACCGTCTCGCCGTCGCCCGGAGTCACCTAGTGCAG,11600 fluorescence intensity (a.u.)
6,ACCACCACCACCACCGCCCGCCAAGCGCGGCCCGCCCGACCGGAGTCACCTAGTGCAG,8720 fluorescence intensity (a.u.)
7,GAGGTTGTTTTGTCGTCTAGCAAGTGTGTGTCGGGTGGCGCGGAGTCACCTAGTGCAG,9220 fluorescence intensity (a.u.)
8,GCCGCATGGTGGTGCTGGTTGGGGTGGTGGTGGTGGCGGCCGGAGTCACCTAGTGCAG,14800 fluorescence intensity (a.u.)
9,AATGTTTGACACCGTTGACTTTTTAACACATGTTTGACCGCGGAGTCACCTAGTGCAG,39300 fluorescence intensity (a.u.)
10,CACCGGTTCTTCGCCTTCGTCACCGTCGCCGGCGGCGCCACGGAGTCACCTAGTGCAG,8450 fluorescence intensity (a.u.)
11,CGCTCCACATAGGCTAGGCCCATGTCCCTTAGAGGATCCTCGGAGTCACCTAGTGCAG,8380 fluorescence intensity (a.u.)
12,GGAGGAGGAGCTAGGGTTTCGGATGGGAGGAGGAGGAGGGCGGAGTCACCTAGTGCAG,8800 fluorescence intensity (a.u.)
13,AACACCGTTCCTCCGCCGCGCCGTCATTGCCACCGGCCTCCGGAGTCACCTAGTGCAG,9730 fluorescence intensity (a.u.)
14,ATTAGTTTTTTTTTCTATATTTAATACTCCATGCATATGTCGGAGTCACCTAGTGCAG,9200 fluorescence intensity (a.u.)
15,GGCGATCCGGCTTAACTACTTTGTTTGTTTCTCTGTGCAACGGAGTCACCTAGTGCAG,8480 fluorescence intensity (a.u.)
16,GTGCGAGCTGCGCCCGTGTGATGTGGGCGGGTGGGTGTTCCGGAGTCACCTAGTGCAG,16900 fluorescence intensity (a.u.)
17,CTTCGTCTCCGCTCCTCTCCGCCGCCTCGTCTCGTCGCCTCGGAGTCACCTAGTGCAG,8430 fluorescence intensity (a.u.)
18,CCCGTCTCCTCGCCTGCCGATCTCCATCCTGCTAGCAGAGCGGAGTCACCTAGTGCAG,8930 fluorescence intensity (a.u.)
19,CACCGTTGATTTTTTTAAATATGTTTGACCGTTCGTTTTACGGAGTCACCTAGTGCAG,12000 fluorescence intensity (a.u.)
20,AGATGAGAGGTTTGGTTGGTTGGATGGTGGGGAGCGCCCGCGGAGTCACCTAGTGCAG,10400 fluorescence intensity (a.u.)
21,TTCGAAATGTTTAACGCCGTTGACTTTTTATCATATGTTTCGGAGTCACCTAGTGCAG,35500 fluorescence intensity (a.u.)

row,Sequence,binding signal
1,CCAGTTTGTATCTCATGTATTGGGCCTCGAAATCTGGTATCGGAGTCACCTAGTGCAG,12200 fluorescence intensity (a.u.)
2,CACTCCTGCTGCCGTCCAGTTGCAATTGCGTTTTCTCCTTCGGAGTCACCTAGTGCAG,16700 fluorescence intensity (a.u.)
3,ATAACTCGGGTCGGACTCGGACCTCAGGCCCACGTATTCCCGGAGTCACCTAGTGCAG,8400 fluorescence intensity (a.u.)
4,GATTTCTGTGTTTTTCCTGTGGTCCAATCAAACGGTCATTCGGAGTCACCTAGTGCAG,12700 fluorescence intensity (a.u.)
5,TCCAACTTGGGGAGGGAGGGCCGTTTCAGCTCGGGCTTTTCGGAGTCACCTAGTGCAG,17200 fluorescence intensity (a.u.)
6,ATATTTGACGACGTTGATTTTTTTTAAATATGTTTGACCGCGGAGTCACCTAGTGCAG,9090 fluorescence intensity (a.u.)
7,TGAAGAGGTGAGTGTTTTAGGGTTTTGGTTGGGGTTTTGACGGAGTCACCTAGTGCAG,14600 fluorescence intensity (a.u.)
8,TCTACGAGGGTTTTTGCGCTTTTGTTGCTCTCCGCTCCGCCGGAGTCACCTAGTGCAG,8160 fluorescence intensity (a.u.)
9,ACACTTGGCATTAATCTAATTTAACTTTTTTTTCTTTATCCGGAGTCACCTAGTGCAG,8440 fluorescence intensity (a.u.)
10,CTCCATTTAACAGATGACGTCGTTGACTTTTTCTTACATGCGGAGTCACCTAGTGCAG,26900 fluorescence intensity (a.u.)
11,GGAGCGATGACGTTCTATACCTTCGGCCTTCGTTTGACCGCGGAGTCACCTAGTGCAG,10600 fluorescence intensity (a.u.)
12,TACTTATATTTACTTGCAGATCAGTTGCCTGCCAATACCGCGGAGTCACCTAGTGCAG,8390 fluorescence intensity (a.u.)
13,TTGCTCTTGTTAATGTTTGGCTTTCTTCTTCTTCTGCTGCCGGAGTCACCTAGTGCAG,8600 fluorescence intensity (a.u.)
14,CTTAATCGGTATGGGGAGAGTGTTCTTATTGTTTCATTTACGGAGTCACCTAGTGCAG,16800 fluorescence intensity (a.u.)
15,ATCGTACCATTATTCAAAATTTTAAATAGTTACATGTTCACGGAGTCACCTAGTGCAG,8120 fluorescence intensity (a.u.)
16,TTTTTTGTCGGACTTTTTTCTTCATTTTTTACCTCTTTTGCGGAGTCACCTAGTGCAG,16900 fluorescence intensity (a.u.)
17,CTAAATTAATGGTCGCTTTGACTTTTTTTATGTAATGTTTCGGAGTCACCTAGTGCAG,14700 fluorescence intensity (a.u.)
18,AGTTCGGGGTGGTTTAAAGTGTAAAAAAATGTTAATAAAACGGAGTCACCTAGTGCAG,8870 fluorescence intensity (a.u.)
19,TAAGACGAATGGTCAAACATGTAAGAAAAAGTCAACGGTACGGAGTCACCTAGTGCAG,12900 fluorescence intensity (a.u.)
20,AGTCACGAATCAAACAACCCCTTAAACTGTATTTGATTGTCGGAGTCACCTAGTGCAG,8060 fluorescence intensity (a.u.)
21,CGGGGATGGAGGTGGTGGTGAGGCTGGCGACGGCGGGCCGCGGAGTCACCTAGTGCAG,12100 fluorescence intensity (a.u.)

# Source: PMC7819943, “Rice protein-binding microarrays: a tool to detect cis-acting elements near promoter regions in rice”
